Compound activity (PubChem)
Compounds with a hit are over-represented: about 0.43% of the library has one in this group of screens.
GAA glycogen mod: qHTS Assay for Inhibitors and Activators of Human alpha-Glucosidase Cleavage of Glycogen. recombinant GAA, glycogen substrate, Amplex Red glucose oxidase fluorescence. Potency, µM (highest dose often 76.4 µM), inactives show at the top dose activity change, negative = inhibition, most hits filed as inhibitors. 300,000 tested, 0.38% active. AID 2100, 2009;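 further: potency means the concentration at half of the fitted maximal effect; 0% = full enzyme reaction and -100% = no-enzyme basal signal; the screen sought inhibitors and activators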
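Recombinant human alpha-glucosidase (4 nM final) hydrolysed bovine liver glycogen (30 ug) for 40 min at 37 C in pH 5.0 citrate/phosphate with 0.01% Tween-20. Released glucose detected by glucose oxidase/Amplex Red, Ex 573/Em 610 nm. Compounds up to 77 uM; AC50 from Hill fits.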
GAA inh: qHTS Assay for Inhibitors of Human alpha-Glucosidase as a Potential Chaperone Treatment of Pompe Disease. Lysosomal alpha-glucosidase (Homo sapiens), P10253. purified human GAA, 4-MU-alpha-glucoside fluorescence. Potency, µM (top dose mostly 76.9 µM), for the others: at the top dose activity change, negative = inhibition, usual class: inhibitors. 200,000 tested, 0.005% active. AID 1466, 2008;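 further: potency means the concentration at half of the fitted maximal effect; plate controls were uninhibited enzyme wells for no effect and no-enzyme background for full effect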
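Endpoint fluorogenic read: 20 min room-temperature reaction of 4 nM human alpha-glucosidase with 400 uM 4-methylumbelliferyl-alpha-D-pyranoside, pH 5.0, quenched with 1M NaOH/1M glycine pH 10. AC50 from Hill modeling.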
GLA inh pH 4.5: qHTS Assay for Inhibitors of Human alpha-Galactosidase at pH 4.5 | purified enzyme, 4-MU-alpha-Gal fluorescence, pH 4.5 | activity change, negative = inhibition, % at 105 µM | 230,000 tested, under 10 active | AID 1467, 2008;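 further: 0% = full activity with enzyme and -100% = basal without enzyme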
N370S GC mod: qHTS Assay for Inhibitors and Activators of N370S glucocerebrosidase as a Potential Chaperone Treatment of Gaucher Disease | 330,000 tested, 0.092% active | Potency, µM (titrated, usually from 59.4 µM), for inactives: top-dose activity change, negative = inhibition, hits mostly inhibitors | N370S GC spleen homogenate, 4MU-glucoside fluorescence | AID 2101, 2009 | Lysosomal acid glucosylceramidase (Homo sapiens), P04062;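 further: potency means the concentration at half of the fitted maximal effect; 0% = full enzyme activity and -100% = no enzyme basal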
GAA spleen mod: qHTS Assay for Inhibitors and Activators of Human alpha-Glucosidase From Spleen Homogenate; Lysosomal alpha-glucosidase (Homo sapiens), P10253; human spleen homogenate, 4-MU-alpha-glucoside fluorescence; Potency, µM (highest dose often 79.9 µM), inactives show top-dose activity change, negative = inhibition, hits mostly inhibitors; 240,000 tested, 0.006% active; AID 2112, 2009;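 further: potency means the concentration at half of the fitted maximal effect; 0% = enzyme with vehicle and -100% = no enzyme basal signal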
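AC50 values come from Hill-equation fits of concentration-response data, normalized to no-enzyme and full-activity controls. Enzyme source: 1 ug human spleen homogenate; 1 mM fluorogenic 4-MU glucoside, pH 5.0 citrate buffer, 37 C, 40 min.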
GLA spleen mod: qHTS Assay for Inhibitors and Activators of Human alpha-Galactosidase From Spleen Homogenate | Potency, µM (doses to about 80 µM), for the others: at the highest dose activity change, negative = inhibition, actives largely listed as inhibitors | human spleen homogenate, 4MU-alpha-Gal fluorescence, 40 min | 240,000 tested, 0.008% active;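 further: potency means the concentration at half of the fitted maximal effect; 0% = enzyme with vehicle and -100% = no enzyme basal signal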
Target sequence (P06280 32-429 limits assumed): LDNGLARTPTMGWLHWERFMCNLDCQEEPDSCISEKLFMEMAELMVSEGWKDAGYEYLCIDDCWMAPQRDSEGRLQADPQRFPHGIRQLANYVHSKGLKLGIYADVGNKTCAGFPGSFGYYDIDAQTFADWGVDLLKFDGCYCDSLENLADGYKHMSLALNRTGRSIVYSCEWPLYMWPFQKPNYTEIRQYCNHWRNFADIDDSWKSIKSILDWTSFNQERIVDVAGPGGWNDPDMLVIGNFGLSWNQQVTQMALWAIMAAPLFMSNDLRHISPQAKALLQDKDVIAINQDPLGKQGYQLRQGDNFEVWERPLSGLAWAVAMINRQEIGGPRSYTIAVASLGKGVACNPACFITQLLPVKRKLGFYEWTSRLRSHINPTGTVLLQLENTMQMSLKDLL
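qHTS titration in buffer at pH 5.0. Alpha-galactosidase activity in spleen homogenate was measured via 4-methylumbelliferone release from 1 mM fluorogenic substrate after 40 min at 37C and a pH 10 stop. AC50 came from Hill fits of control-normalized data.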
The depositor's hits bear a star; ? = inconclusive; / = no result shown; ! = not confirmed by another sample; [ ] = dose if it differs, or a comment. The call rests on the fitted dose curve; in most records, active means well fitted curve in the direction sought with a large enough effect; inconclusive means small, poorly fitted or top-dose-only effect, or another doubt; inactive means no such curve, though single readings can be large; an effect the other way counts as inactive or inconclusive.

SMILES | GAA glycogen mod | GAA inh | GLA inh pH 4.5 | N370S GC mod | GAA spleen mod | GLA spleen mod
CCN1CCN(C(CC(C)C)c2nnnn2CS(=O)(=O)c2ccc(C)cc2)CC1 (centres undefined) | 9% | 6% | -4 | 22µM* | -2% | -10%
Cc1ccc(O)c(Sc2cc(C)ccc2O)c1 | 28µM* | -10% | -4 | 0% | -4% | 0%
N#CC1=C(SCC(=O)c2cc3ccccc3oc2=O)NC(=O)C(C#N)C12CCCC2 (centres undefined) | 22µM* | -9% | -7 | -6% | -5% | -9%
CC(=O)Nc1c(C(=O)O)[nH]c2ccccc12 | -3% | 0% | -2 | 2% | -5% | -6%
c1ccc2c(c1)SCc1c-2[nH]c2ccccc12 | / | / | / | 0% | -2% | -6%
O=C(O)CC[C@@H](C(=O)O)N1C(=O)c2ccccc2C1=O | -1% | / | -1 | 10% | -12% | 7.9µM*!
COc1ccc(C(C)=O)c2c(O)cccc12 | 40µM* | 0% | -1 | -2% | 9% | 7%
Cc1ccn2c(Nc3ccc4c(c3)OCO4)c(-c3ccc(O)cc3)nc2c1 | 11µM* | / | -1 | 16µM* | -1% | 3%
O=C(O)COCC(=O)N1CCN(C2c3ccccc3-c3ccccc32)CC1 | -9% | / | -3 | -15% | -3% | 5%
O=C1c2ccccc2C(=O)N1CCc1c[nH]c2ccc(O)cc12 | 3.1µM* | ? | 4 | 5% | 1% | 1%
COc1ccc(-c2nnc(C3CCN(C(=O)c4ccccc4F)CC3)o2)cc1 | 13%[76.3 µM] | / | / | / | / | /
O=C(O)/C=C/c1ccc(O)c(O)c1 | 7.9µM* | -9%[15.4 µM] | 1 | -20% | ? | ?
C/C(=N\Nc1nc2ccccc2[nH]1)c1ccc2c(c1)OCCO2 | 50µM* | -7% | -2 | -1% | 1% | 2%
Cc1ccc(Nc2c(-c3ccc(N4CCOCC4)cc3)nc3c(C)cccn23)cc1 | 16µM* | / | / | / | / | /
Oc1ccc(/C=N\Nc2cc(N3CCOCC3)nc(N3CCOCC3)n2)c(O)c1 | 10µM* | -11% | -4 | -11% | -2% | 3%
COc1ccc(NCC(=O)Nc2ccc(Br)cc2F)c(OC)c1 | 40µM* | 2% | 0 | 3% | 3% | -7%
CS(=O)(=O)c1ccc2c(c1)sc1nc(=O)c(/C=C3/C=CC(=O)C(O)=C3)c(N)n12 | 8.9µM* | ? | -21 | -14% | -12% | -6%
CC(=O)N1CCc2nc3sc(C(=O)c4ccc(F)cc4)c(N)c3c(C(F)(F)F)c2C1 | -18%[76.3 µM] | / | / | / | / | /
COCCCNC(=S)N/N=C/c1ccc(O)cc1 | 32µM* | -1% | -1 | -18% | 11% | 12%
COc1cccc(NC(=O)/C(C#N)=C\c2cn(Cc3ccc(Cl)cc3)c3ccccc23)c1 | 10%[76.3 µM] | / | / | / | / | /
Cc1noc(C)c1C(=O)NNc1ccc(C(C)C)cc1 | 40µM* | -5% | 8 | 9% | 12% | 14%
COc1ccccc1C1Nc2cccc3cccc(c23)N1 | 16µM* | -3% | 0 | -6% | 0% | 2%
CC12CCC(C(=O)NNc3ccccc3)(OC1=O)C2(C)C (centres undefined) | 28µM* | 5% | -1 | -15% | -4% | 0%
O=C(CSc1ncc(C(F)(F)F)cc1Cl)N1CCN(S(=O)(=O)c2ccc(Cl)cc2)CC1 | -6% | ? | -1 | 6% | -10% | 11%
O=C(N/N=C/C1CCCCC1)c1cc(Cl)ccc1O | 35µM* | -18% | 4 | 2% | -5% | -2%
SMILES | GAA glycogen mod | GAA inh | GLA inh pH 4.5 | N370S GC mod | GAA spleen mod | GLA spleen mod
Cc1ccc(O)c(-c2cc3ccccc3[nH]2)c1 | 32µM* | ? | ? | 19% | 6% | 22%
CCCCC(=O)NNC(=S)NC(=O)c1ccc(C)cc1 | -29% | ? | 8 | -10% | -12% | 2%
CCS(=O)(=O)Nc1c(C(=O)OC)[nH]c2ccccc12 | 4.5µM* | -3% | 6 | -4% | -1% | 7%
COc1cccc(Cn2c(=O)c(-c3cccs3)nc3cnc(N4CCOCC4)nc32)c1 | / | / | / | 21% | 0% | -5%
Oc1ccc(Br)cc1-c1nc2cnccn2c1NC1CCCC1 | 16µM* | 0% | -11 | 5% | -5% | -16%
CCN1CCCc2cc(CN(CCN3CCOCC3)C(=O)Nc3ccc(C)c(C)c3)ccc21 | 11µM* | -5% | 1 | -19% | -1% | -13%
Cc1c(C(=O)NCCN2CCOCC2)oc2ccc(S(=O)(=O)N3CCCCCC3)cc12 | 3% | ? | -5 | 16µM* | -3% | -12%
COc1ccc(Br)cc1/C=N/N1C(=O)CSC1=S | 5% | / | / | -2% | / | /
CC(Nc1nc(-c2ccccc2)nc2ccccc12)c1ccccc1 (centres undefined) | -12% | -1% | 5 | 5µM* | -1% | -1%
O=C(N/N=C/c1ccncc1)c1nc(-c2ccccc2)n2c1CCCCC2 | -1% | -6% | -5 | 10% | 1% | 5%
C=CCN=c1scc(C)n1/N=C/c1ccc(O)c(O)c1 | ? | -12% | -6 | -20% | -20% | -5%
NC(=Nc1ccccc1)NC(=O)c1nc(Cl)c(N)nc1N | / | / | -2 | 2% | -2% | 0%
CNc1c(N)c(=O)oc2ccccc12 | -4% | 6% | 3 | 17% | -8% | 0%
Cc1cc(C)c2c(-n3cccc3)c(C(=O)NNS(=O)(=O)c3ccccc3)sc2n1 | ? | 0% | -11 | 20% | 3% | 6%
CCC[C@H](NC(=O)[C@H](Cc1ccc(O[S+](=O)([O-])O)cc1)NC(=O)OC(C)(C)C)C(=O)NCC(=O)N[C@@H](Cc1c[nH]c2ccccc12)C(=O)N[C@@H](CCC)C(=O)N[C@@H](CC(=O)OCCc1ccccc1)C(=O)O | / | / | / | 1% | 4% | 9%
CCOc1ccc(C(c2c(NC(=O)c3ccccc3)sc(C)c2C)N2CCN(C)CC2)cc1 (centres undefined) | -3% | ? | -3 | 16µM* | 2% | 2%
